From PubChem BioAssay AID485318 (Broad Institute, 2010)
Among all 1,400 compounds or so, fewer than 10 were called active. These entries were drawn from the full list. Unmarked numbers belong to inactive results.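 How the source made its calls: active means fluorescence-lowering compounds whose fitted half-maximal concentration is at or below ten times the highest valid dose tested; inconclusive means flat curve at 30 to 70% inhibition, or poor fit; inactive means the rest.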

Biological target: Histone deacetylase 3 (Homo sapiens) (UniProt O15379)
Assay: HDAC3 deacetylase inhibitors, dose response, counter-screen for JMJD2C/GASC1 demethylase inhibitor project, biochemical, fluorescence, cherry-picked samples (AID 485318);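 further: enzyme preincubated with compound before substrate and trypsin were added; 0% = neutral control wells and -100% = SAHA positive control wells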
Settings: recombinant HDAC3, fluorogenic peptide/trypsin coupled; series mostly up to 12 µM; activity change, negative = inhibition: at the top concentration

Histone deacetylase 3 (Homo sapiens), sequence (O15379 whole entry, looked up): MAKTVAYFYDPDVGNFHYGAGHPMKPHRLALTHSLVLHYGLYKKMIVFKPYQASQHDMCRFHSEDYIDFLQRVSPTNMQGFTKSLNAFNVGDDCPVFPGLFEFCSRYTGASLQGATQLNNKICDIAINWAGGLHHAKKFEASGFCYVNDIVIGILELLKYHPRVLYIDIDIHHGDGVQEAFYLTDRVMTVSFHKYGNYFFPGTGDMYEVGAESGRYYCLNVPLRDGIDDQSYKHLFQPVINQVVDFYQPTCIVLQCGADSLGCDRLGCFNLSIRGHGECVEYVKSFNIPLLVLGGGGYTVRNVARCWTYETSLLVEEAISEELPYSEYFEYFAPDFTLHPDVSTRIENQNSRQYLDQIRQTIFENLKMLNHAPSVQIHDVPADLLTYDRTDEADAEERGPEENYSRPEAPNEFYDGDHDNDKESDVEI

Row | SMILES | activity change, negative = inhibition [%]
1 | Cc1ccccc1N=C1N=C(N)c2ccccc21 | 1.05
2 | COc1cccc(C(c2nnnn2CCc2ccccc2)N2CCN(c3ccccc3)CC2)c1OC (stereo unspecified) | -0.0474
3 | O=C(O)c1ccc2cc(-c3ccccc3)[nH]c2c1 | -0.104
4 | Cc1cc(N(C)C)cc(C)[n+]1[O-] | 1.03
5 | CC(=O)Oc1ccc(NC(=O)Cc2ccccc2)c(C(=O)O)c1 | 0.179
6 | CCN(C[C@H]1N[C@@](Cc2ccccc2)(C(=O)OC)[C@H]2C(=O)N(C)C(=O)[C@@H]12)S(=O)(=O)c1ccccc1 | -0.222
7 | Cn1c(=O)n(C)c2cc(S(=O)(=O)N3CCOCC3)ccc21 | 1.24
8 | Cc1ccc(NC2=NCC(=O)N2Cc2ccc3c(c2)OCO3)c(C)c1 | 0.52
9 | CC1(C)CC2(CC(C)(C)N1)OC(=O)N1CCc3ccccc3C12C (stereo unspecified) | 0.0279
10 | CCCN(C(=O)Cc1ccc(S(=O)(=O)N2CCOCC2)s1)c1c(N)n(Cc2ccccc2)c(=O)[nH]c1=O | -0.39
11 | CC(=O)Nc1cc2c(cc1NC(=O)Cn1nc(-c3ccccc3)ccc1=O)OCCO2 | -0.351
12 | CCOc1ccccc1N(CC(=O)O)S(=O)(=O)c1ccc(C)cc1 | 0.686
13 | COc1ccc(/C=C2/CC/C(=C\c3ccc(OC)c(OC)c3OC)C2=O)c(OC)c1OC | 0.948
14 | COc1cc(NS(=O)(=O)c2ccc(NC(=O)c3ccc(C)o3)cc2)nc(OC)n1 | 0.178
15 | C[C@@H]1CN([C@H](C)CO)C(=O)c2cc(NC(=O)Cc3ccccc3)ccc2O[C@H]1CN(C)Cc1ccc(Oc2ccccc2)cc1 | 0.213
16 | CCOc1ccc(N2C(=O)CC(N(O)c3ccccc3)C2=O)cc1 (stereo unspecified) | 0.801
17 | CC1CN(Cc2c(O)ccc3c2oc(=O)c2ccccc23)CC(C)O1 (stereo unspecified) | -0.481
18 | COc1cc2c(cc1OC)C1=C(C#N)COCN1CC2 | -0.477
19 | CCNC(=S)NNC(=O)c1csc2c1CCC(C)C2 (stereo unspecified) | 0.337
20 | O=C(CN1C(=O)NC2(CCCC2)C1=O)Nc1nc(-c2ccccc2)cs1 | -0.418
21 | CC1CCCC(NC(=O)COC(=O)c2ccc(N(C)C)cc2)C1C (stereo unspecified) | 0.088
22 | COc1ccc(C(=O)NCc2nnc(SCC(=O)N3CCc4ccccc43)o2)cc1OC | -0.675
23 | O=C(c1ccncc1)N1N=C(C2CCCCC2)CC1(O)C(F)(F)F (stereo unspecified) | 0.32
24 | CSc1nnnn1CCn1nnnc1SC | -0.14
25 | CS(=O)(=O)NC1c2cccc3cccc(c23)C1Sc1nncn1/N=C/c1ccco1 (stereo unspecified) | 0.4
26 | N#Cc1ccc(OCC(=O)N2CCN(S(=O)(=O)c3cccs3)CC2)cc1 | 0.818

Row | SMILES | activity change, negative = inhibition [%]
27 | Cc1cc(C)n2nc(C(=O)N3CCCC(Nc4ccc(F)c(F)c4)C3)cc2n1 (stereo unspecified) | 0.457
28 | C=CCn1cnc2scc(-c3ccc(C)cc3)c2c1=O | 0.314
29 | CCCCCNc1nc(-c2ccccc2)nc(-n2ccnc2)n1 | -0.269
30 | CC(=O)C1=C(c2ccccc2)N(C(C)=O)n2c(C)nnc2S1 | -0.262
31 | CC1=C(C(=O)OCC2CCCO2)C(c2ccccc2OC(C)C)C2=C(CC(c3ccco3)CC2=O)N1 (stereo unspecified) | -0.466
32 | Cc1occc1-c1nnc(SCC(=O)Nc2ccccc2)n1C(C)c1ccccc1 (stereo unspecified) | 0.434
33 | CCN(Cc1nc(-c2ccccc2)no1)C(=O)c1ccco1 | -0.489
34 | Cc1nnc(N2C(=O)C(=O)/C(=C(/O)c3ccc4c(c3)CC(C)O4)C2c2ccccc2F)s1 (stereo unspecified) | 0.641
35 | CCC(C(=O)NCCCc1ccccc1)c1ccccc1 (stereo unspecified) | 0.435
36 | COCCCNC(=O)C1CCN(C(=O)Nc2ccc(Cl)cc2)CC1 | -0.45
37 | COC(=O)[C@]1(C)N[C@H](CN(C)S(=O)(=O)c2ccc(F)cc2)[C@@H]2C(=O)N(C)C(=O)[C@@H]21 | -0.842
38 | CC(=O)N1CCN(c2ccc(NC(=O)c3ccc4ccccc4c3)cc2)CC1 | 0.314
39 | CCN(CC)C(CNS(=O)(=O)c1ccc(Cl)cc1)c1ccccc1 (stereo unspecified) | -0.496
40 | CCNC(=S)NC(=NCc1cccnc1)Nc1nc(C)cc(C)n1 | 0.0784
41 | Cc1ccc(N2NC3(CCN(C(N)=O)CC3)NC2=O)cc1 | -0.0157
42 | C=CCNC(=S)NNC(=O)COc1cccc(Cl)c1 | -0.462
43 | O=C(O)c1ccccc1OCCOc1ccccc1C(=O)O | 0.223
44 | O=C1NCCC/C1=N/Nc1ccc(F)cc1 | 0.198
45 | CC(C)NC(=O)N(C)C[C@H]1Oc2ccc(NS(=O)(=O)c3ccccc3)cc2C(=O)N([C@H](C)CO)C[C@H]1C | 0.293
46 | COc1ccc(-n2cc(C(=O)O)c3ccccc3c2=O)cc1 | 0.371
47 | O=C(C1CCCCC1)N1CCC(c2nc3c(nnn3Cc3c(F)cccc3Cl)c(=O)[nH]2)CC1 | -0.334
48 | Cc1ccc(C)c(Cn2c(C(=O)OC(C)C)cc3c2ccn3C)c1 | -0.102
49 | NC(=O)COc1cccc2cccnc12 | 0.026
50 | Cn1c(=O)c2[nH]c(=O)cnc2n(C)c1=S | 0.57
51 | Cn1nc(N)nc1N1CCN(c2ccc(F)cc2)CC1 | 0.182
